# Experiments:
# Test in all cases: DAPPL (digital affinity profiling via proximity ligation, sequencing); 10 mM Tris-HCl pH 7.5, 50 mM NaCl, 1 mM DTT, 4% glycerol, room temperature, 30 min; GST-TFs on glutathione beads, 16-mer random dsDNA library, 0.1% formaldehyde crosslink after washing; high values mean tight binding
# Conditions in all cases: protein: recombinant; tags: N-terminal GST; dsDNA, one strand shown
# ELK1 = biological target: T1, ELK1 (Homo sapiens, UniProt P19419 1-428)
# T1 sequence: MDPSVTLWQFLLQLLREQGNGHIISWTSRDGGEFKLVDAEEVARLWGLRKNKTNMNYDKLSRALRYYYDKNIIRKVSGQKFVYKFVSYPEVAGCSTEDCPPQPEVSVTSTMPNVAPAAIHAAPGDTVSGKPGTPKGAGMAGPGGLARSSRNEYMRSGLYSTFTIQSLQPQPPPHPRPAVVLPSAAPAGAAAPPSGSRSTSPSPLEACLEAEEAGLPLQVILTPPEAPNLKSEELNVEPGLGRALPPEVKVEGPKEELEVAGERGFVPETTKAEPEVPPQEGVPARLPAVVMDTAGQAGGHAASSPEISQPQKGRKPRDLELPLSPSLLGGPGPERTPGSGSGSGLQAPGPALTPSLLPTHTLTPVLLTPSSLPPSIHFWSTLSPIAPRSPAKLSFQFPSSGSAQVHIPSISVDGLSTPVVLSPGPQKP
# In short: (§1)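 Sequencing on an Illumina NextSeq500 followed washing, crosslinking with 0.1% formaldehyde, proximity ligation (BsaI/T4 ligase, 1 h, 37 °C) and PCR amplification of pools that had been incubated for 30 min at room temperature with 200 nmole of a random double-stranded 16-mer DNA library in Tris/NaCl/DTT/glycerol buffer. Each pool held DNA-barcoded human transcription factors, expressed in yeast as GST fusions and captured on glutathione beads, plus a tag-only sample. Binding signal is a hexamer's read frequency for a factor divided by its frequency in the tag-only sample.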
# GABPA = biological target: T2, GABPA (Homo sapiens, UniProt Q06546 1-454)
# T2 sequence: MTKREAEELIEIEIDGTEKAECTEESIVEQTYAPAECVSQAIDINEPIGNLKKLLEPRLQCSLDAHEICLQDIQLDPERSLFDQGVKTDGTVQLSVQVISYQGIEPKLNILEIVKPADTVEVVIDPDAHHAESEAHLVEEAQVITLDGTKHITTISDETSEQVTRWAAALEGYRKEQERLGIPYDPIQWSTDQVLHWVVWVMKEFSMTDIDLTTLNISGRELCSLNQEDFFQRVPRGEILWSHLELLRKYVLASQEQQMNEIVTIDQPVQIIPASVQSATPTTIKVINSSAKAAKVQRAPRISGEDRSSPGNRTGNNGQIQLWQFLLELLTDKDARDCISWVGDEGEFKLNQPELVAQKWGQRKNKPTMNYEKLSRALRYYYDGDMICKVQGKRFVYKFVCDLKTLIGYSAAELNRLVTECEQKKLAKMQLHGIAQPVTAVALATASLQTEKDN
# In short: as §1
# ELF1 = ELF1 (Homo sapiens, UniProt P32519 1-619)
# In short: as §1
# EHF = biological target: T3, EHF (Homo sapiens, UniProt Q9NZC4 1-300)
# T3 sequence: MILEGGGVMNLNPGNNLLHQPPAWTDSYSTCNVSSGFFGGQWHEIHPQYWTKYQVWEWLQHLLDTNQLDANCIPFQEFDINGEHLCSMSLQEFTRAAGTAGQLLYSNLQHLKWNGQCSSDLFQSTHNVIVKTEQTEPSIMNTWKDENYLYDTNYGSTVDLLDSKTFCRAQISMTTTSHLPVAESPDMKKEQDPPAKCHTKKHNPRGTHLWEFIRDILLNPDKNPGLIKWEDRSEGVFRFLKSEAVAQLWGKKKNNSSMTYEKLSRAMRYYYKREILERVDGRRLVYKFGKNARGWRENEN
# In short: as §1
# SPIB = SPIB (Homo sapiens, UniProt Q01892 1-262)
# In short: as §1
# FEV = biological target: T4, FEV (Homo sapiens, UniProt Q99581 1-238)
# T4 sequence: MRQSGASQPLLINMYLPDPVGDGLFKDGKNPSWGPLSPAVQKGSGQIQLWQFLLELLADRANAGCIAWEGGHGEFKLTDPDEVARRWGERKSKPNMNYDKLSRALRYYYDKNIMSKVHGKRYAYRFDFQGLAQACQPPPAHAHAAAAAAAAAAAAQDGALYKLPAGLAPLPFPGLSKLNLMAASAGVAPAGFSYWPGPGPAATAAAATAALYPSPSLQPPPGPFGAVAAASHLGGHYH
# In short: as §1
# ETV5 = ETV5 (Homo sapiens, UniProt P41161 1-510)
# In short: as §1
# ELK4 = biological target: T5, ELK4 (Homo sapiens, UniProt P28324-2 1-405)
# T5 sequence: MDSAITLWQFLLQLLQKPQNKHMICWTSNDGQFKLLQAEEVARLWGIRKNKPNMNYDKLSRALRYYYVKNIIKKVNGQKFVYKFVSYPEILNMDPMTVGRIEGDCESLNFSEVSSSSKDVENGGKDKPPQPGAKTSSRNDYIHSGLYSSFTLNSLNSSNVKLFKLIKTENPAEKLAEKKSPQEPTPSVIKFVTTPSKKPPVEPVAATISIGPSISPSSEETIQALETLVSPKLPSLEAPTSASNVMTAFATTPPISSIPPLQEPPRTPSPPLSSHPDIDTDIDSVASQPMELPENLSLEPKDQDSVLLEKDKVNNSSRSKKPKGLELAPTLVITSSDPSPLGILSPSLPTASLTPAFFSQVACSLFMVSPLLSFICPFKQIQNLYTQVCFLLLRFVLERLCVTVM
# In short: as §1
# ELF3 = biological target: T6, ELF3 (Homo sapiens, UniProt P78545 1-371)
# T6 sequence: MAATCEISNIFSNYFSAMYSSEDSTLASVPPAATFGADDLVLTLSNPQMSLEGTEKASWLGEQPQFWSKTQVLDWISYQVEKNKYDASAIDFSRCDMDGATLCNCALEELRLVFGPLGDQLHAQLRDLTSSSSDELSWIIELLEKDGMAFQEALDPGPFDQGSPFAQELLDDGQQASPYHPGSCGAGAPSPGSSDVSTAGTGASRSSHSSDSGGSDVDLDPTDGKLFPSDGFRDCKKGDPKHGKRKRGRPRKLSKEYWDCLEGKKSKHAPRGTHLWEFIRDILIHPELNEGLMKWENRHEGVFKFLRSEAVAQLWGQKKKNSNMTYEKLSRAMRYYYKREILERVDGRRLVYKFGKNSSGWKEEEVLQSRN
# In short: as §1
# ETV1 = ETV1 (Homo sapiens, UniProt P50549 1-477)
# In short: as §1
# SPDEF = biological target: T7, SPDEF (Homo sapiens, UniProt O95238 1-335)
# T7 sequence: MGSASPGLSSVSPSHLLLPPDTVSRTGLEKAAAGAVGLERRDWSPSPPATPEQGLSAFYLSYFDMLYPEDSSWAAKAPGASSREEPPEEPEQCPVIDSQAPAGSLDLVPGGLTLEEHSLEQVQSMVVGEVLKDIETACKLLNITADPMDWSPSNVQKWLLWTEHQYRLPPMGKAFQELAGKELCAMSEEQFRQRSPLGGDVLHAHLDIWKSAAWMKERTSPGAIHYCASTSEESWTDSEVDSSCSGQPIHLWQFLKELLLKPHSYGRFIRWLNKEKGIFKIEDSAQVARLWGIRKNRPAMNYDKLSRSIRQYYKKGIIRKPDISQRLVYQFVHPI
# In short: as §1
# ETV7 = biological target: T8, ETV7 (Homo sapiens, UniProt Q9Y603 1-341)
# T8 sequence: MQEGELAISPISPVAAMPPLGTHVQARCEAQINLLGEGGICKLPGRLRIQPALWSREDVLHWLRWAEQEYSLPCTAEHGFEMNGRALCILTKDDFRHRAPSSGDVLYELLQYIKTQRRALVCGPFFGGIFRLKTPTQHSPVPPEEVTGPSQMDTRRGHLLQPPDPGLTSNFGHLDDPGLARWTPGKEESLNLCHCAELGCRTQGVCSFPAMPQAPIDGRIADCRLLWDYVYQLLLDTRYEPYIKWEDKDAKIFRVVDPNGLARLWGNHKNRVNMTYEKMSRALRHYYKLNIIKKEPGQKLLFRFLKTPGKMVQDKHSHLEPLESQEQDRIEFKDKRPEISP
# In short: as §1
# ETV3 = biological target: T9, ETV3 (Homo sapiens, UniProt P41162-2 1-143)
# T9 sequence: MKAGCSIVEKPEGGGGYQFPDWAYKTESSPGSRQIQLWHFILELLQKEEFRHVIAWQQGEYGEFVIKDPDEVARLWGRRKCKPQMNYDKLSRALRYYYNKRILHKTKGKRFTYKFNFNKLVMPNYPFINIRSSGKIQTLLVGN
# In short: as §1
# ETV6 = ETV6 (Homo sapiens, UniProt P41212 1-452)
# In short: as §1
# Chain of ELF1 (P32519 whole entry): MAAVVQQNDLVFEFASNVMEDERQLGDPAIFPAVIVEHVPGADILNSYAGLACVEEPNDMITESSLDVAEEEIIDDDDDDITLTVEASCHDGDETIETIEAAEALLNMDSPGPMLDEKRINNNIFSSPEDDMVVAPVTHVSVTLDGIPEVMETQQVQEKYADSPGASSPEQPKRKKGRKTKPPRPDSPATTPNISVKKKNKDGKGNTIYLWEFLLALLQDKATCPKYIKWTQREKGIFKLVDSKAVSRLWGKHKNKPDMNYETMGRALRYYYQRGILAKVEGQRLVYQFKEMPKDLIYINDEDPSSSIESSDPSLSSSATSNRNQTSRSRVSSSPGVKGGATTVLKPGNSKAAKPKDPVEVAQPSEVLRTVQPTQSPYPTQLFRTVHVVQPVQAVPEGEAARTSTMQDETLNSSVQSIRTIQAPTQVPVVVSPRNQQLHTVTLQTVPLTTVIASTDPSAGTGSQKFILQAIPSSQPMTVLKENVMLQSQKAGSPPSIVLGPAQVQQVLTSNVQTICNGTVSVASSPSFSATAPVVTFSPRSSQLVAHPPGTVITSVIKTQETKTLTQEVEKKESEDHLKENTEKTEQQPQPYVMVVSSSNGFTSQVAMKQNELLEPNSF
# Chain of ETV5 (P41161 whole entry): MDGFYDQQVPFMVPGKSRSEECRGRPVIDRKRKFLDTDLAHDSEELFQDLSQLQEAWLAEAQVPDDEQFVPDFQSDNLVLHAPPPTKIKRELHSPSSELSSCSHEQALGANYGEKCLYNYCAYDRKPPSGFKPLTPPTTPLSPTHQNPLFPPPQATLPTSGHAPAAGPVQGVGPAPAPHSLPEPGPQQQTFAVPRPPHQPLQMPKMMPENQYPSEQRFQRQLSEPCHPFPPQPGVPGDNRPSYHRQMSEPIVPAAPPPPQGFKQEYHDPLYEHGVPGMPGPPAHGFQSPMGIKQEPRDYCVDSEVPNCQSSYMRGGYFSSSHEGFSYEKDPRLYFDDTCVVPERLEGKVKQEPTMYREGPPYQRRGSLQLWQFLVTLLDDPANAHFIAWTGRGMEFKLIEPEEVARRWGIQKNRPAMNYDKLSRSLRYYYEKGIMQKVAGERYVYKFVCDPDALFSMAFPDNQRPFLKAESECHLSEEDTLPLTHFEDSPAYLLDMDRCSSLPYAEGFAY
# Chain of ETV6 (P41212 whole entry): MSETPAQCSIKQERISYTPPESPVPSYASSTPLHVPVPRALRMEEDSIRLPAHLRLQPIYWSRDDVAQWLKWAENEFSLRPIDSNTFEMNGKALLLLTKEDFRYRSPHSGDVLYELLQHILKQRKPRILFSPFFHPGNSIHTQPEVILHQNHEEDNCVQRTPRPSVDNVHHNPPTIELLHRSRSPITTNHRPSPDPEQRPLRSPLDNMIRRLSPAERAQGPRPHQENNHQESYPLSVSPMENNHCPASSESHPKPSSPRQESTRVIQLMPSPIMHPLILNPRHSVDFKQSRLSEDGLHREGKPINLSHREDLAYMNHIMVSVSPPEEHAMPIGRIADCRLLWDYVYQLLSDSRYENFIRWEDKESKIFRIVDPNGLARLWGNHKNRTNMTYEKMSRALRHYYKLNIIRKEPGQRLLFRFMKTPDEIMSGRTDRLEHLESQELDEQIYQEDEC
# Chain of ETV1 (P50549 whole entry): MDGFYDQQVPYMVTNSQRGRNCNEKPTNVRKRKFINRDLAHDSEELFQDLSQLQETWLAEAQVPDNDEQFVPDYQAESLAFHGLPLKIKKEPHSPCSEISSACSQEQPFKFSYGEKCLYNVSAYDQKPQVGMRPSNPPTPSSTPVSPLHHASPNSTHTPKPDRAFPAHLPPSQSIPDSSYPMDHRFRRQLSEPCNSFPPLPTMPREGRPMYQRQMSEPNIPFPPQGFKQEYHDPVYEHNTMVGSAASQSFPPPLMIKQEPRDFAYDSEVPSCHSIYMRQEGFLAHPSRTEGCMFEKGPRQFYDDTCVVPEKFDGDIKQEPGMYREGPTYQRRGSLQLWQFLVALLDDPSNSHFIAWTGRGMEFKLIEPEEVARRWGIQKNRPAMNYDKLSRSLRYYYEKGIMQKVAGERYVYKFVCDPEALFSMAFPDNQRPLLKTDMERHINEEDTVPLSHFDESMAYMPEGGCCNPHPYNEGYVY
# Chain of SPIB (Q01892 whole entry): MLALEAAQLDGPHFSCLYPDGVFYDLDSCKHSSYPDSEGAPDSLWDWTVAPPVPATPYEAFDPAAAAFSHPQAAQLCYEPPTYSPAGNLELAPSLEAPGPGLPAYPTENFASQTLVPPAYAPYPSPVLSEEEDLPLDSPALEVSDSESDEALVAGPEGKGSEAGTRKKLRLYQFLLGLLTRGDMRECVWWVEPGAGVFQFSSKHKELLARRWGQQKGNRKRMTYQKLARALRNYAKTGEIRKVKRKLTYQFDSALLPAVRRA
sequence,measurement,setting,value
TCGTCC,binding signal,ELK1,"1.1 fold enrichment (6-mer frequency, TF over GST control)"
same,binding signal,GABPA,"1.05 fold enrichment (6-mer frequency, TF over GST control)"
same,binding signal,ELF1,"1.03 fold enrichment (6-mer frequency, TF over GST control)"
same,binding signal,EHF,"1 fold enrichment (6-mer frequency, TF over GST control)"
same,binding signal,SPIB,"1.06 fold enrichment (6-mer frequency, TF over GST control)"
same,binding signal,FEV,"1 fold enrichment (6-mer frequency, TF over GST control)"
same,binding signal,ETV5,"1.01 fold enrichment (6-mer frequency, TF over GST control)"
same,binding signal,ELK4,"1.15 fold enrichment (6-mer frequency, TF over GST control)"
same,binding signal,ELF3,"1.08 fold enrichment (6-mer frequency, TF over GST control)"
same,binding signal,ETV1,"1.06 fold enrichment (6-mer frequency, TF over GST control)"
same,binding signal,SPDEF,"1.08 fold enrichment (6-mer frequency, TF over GST control)"
same,binding signal,ETV7,"1.08 fold enrichment (6-mer frequency, TF over GST control)"
same,binding signal,ETV3,"1.04 fold enrichment (6-mer frequency, TF over GST control)"
same,binding signal,ETV6,"1.08 fold enrichment (6-mer frequency, TF over GST control)"

# From paper PMC7862700, “An all-to-all approach to the identification of sequence-specific readers for epigenetic DNA modifications on cytosine”
